Sm TGR block – blocks Schistosoma mansoni thioredoxin glutathione reductase. Q962Y6. purified TGR, DTNB reduction, TNB absorbance 405 nm. Potency, µM (titrated, usually from 114 µM), for inactives: at the highest dose activity change, negative = inhibition, usual class: inhibitors. 360,000 compounds, 3% hits. AID 485364; also: nearly all actives have a fitted effect of over 60% in size
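TGR 20 nM + NADPH 100 uM (dispensed conc.), cpd preinc 15 min RT; start with NADPH (500 uM addition) then DTNB (15 mM addition). Kinetic TNB absorbance, 405 nm filter. Four-parameter Hill fit across titration.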
HCV inhibitor – inhibitors of hepatitis C virus infection; 340,000 compounds, 3.4% hits; Huh7.5.1 HCVcc-Cre infection, luciferase reporter, 44 h; Potency, µM (highest dose often 41.8 µM), without a hit: top-dose activity change, negative = inhibition, hits mostly inhibitors; AID 651820
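Cells (1,000/well) were plated 4 h before compound, then infected with HCVcc-Cre virus (~0.5 moi). After 44 h further culture, infection was read as luciferase luminescence following a 15 min substrate incubation at room temperature.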
MARV entry inh – inhibitors of Marburg virus binding or cell entry | Marburg virus pseudotyped entry inhibition, cell reporter | Potency, µM (series often up to 37.8 µM), for the others: at the top dose activity change, negative = inhibition, usual class: inhibitors | 300,000 compounds, 1.8% hits; calls by dose curve; tested in HEK293 cells
Lassa entry inh – Lassa virus entry inhibition. Lassa virus pseudotype entry inhibition, cell reporter. Potency, µM (highest dose often 37.9 µM), for inactives: top-dose activity change, negative = inhibition, usual class: inhibitors. 300,000 compounds, 1.2% hits. AID 540256; calls by dose curve; tested in HEK293 cells; also: nearly all actives have a fitted effect of over 50% in size
FMDV inh – antivirals against foot and mouth disease virus; FMDV antiviral cell-based qHTS; Potency, µM (highest dose often 57.9 µM), without a hit: at the highest dose activity change, negative = inhibition, most hits filed as inhibitors; 410,000 compounds, 1.2% hits; calls by dose curve; tested in HEK293T cells; also: read-out not given here; nearly all actives have a fitted effect of over 45% in size
RE007 growth inh – less growth of the S. pombe RE007 Vpr strain | 360,000 compounds, 0.21% hits | S. pombe RE007 Vpr strain, BacTiter-Glo ATP luminescence, 24 h | Potency, µM (doses to about 92.2 µM), without a hit: at the highest dose activity change, negative = less growth, usual class: inhibitors; active = well fitted falling curve with a large enough effect; inconclusive = small, poorly fitted or top-dose-only effect; inactive = no such curve, though single readings can be large or run the other way; also: nearly all actives have a fitted effect of over 50% in size
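Fission yeast RE007 carrying one integrated HIV-1 vpr copy, seeded at OD 0.01 in PMG+AL medium with 23 nL pinned compound. Grown 24 h at 30 degrees; viability read by BacTiter-Glo luminescence after 5 min.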
Starred values were filed as active, the others as inactive; ? = inconclusive; nt = no result given; [ ] = remark or other dose. A selection: hits, their analogues and other compounds. The true share with any hit is near 7.2%. Unless noted, calls follow the shape of the dose curve; as a rule, active = well fitted curve in the direction sought with a large enough effect; inconclusive = small, poorly fitted or top-dose-only effect, or another doubt; inactive = no such curve, though single readings can be large; an effect the other way counts as inactive or inconclusive. % is scaled to controls: 0 for no effect and ±100 for the full control effect; potency is read from the fitted curve at half-maximal effect.

SMILES	Sm TGR block	HCV inhibitor	MARV entry inh	Lassa entry inh	FMDV inh	RE007 growth inh
O=C(NCc1ccccc1)c1onc(CSc2ccccc2)c1C(=O)NCC1CC1	5.4%	10µM*	nt	nt	-20.7%	4.5%
Cc1ccc(NC(=O)C2CCCN(c3ncnc4c3nc3n4CCCCC3)C2)cc1F (centres undefined)	-4.2%	nt	nt	-26.0%[46.1 µM]	?	nt
ClCCn1cnc2c(SCc3ccccc3)ncnc21	nt	-21.9%	0.891µM*	?	7.3%	16.3%
Cc1oc(-c2cccc(Cl)c2)nc1CN1CCC(C(=O)NC(C)c2ccccc2)CC1 (centres undefined)	1.3%	nt	8.3%[46.1 µM]	21.2%[46.1 µM]	35.5µM*	nt
O=C(NC1CCCC1)c1ccc(CS(=O)(=O)Cc2ccccc2Cl)o1	-32.0%	5.2%	nt	nt	-1.6%	1.8%
Cc1ccc(N(C)C(=O)C2CCCN(c3ncnc4c3nc3n4CCCCC3)C2)cc1C (centres undefined)	-2.3%	nt	nt	?	?	nt
O=C(NCCc1ccccn1)c1cccc(S(=O)(=O)N2CCc3ccccc32)c1	39.8µM*	?	-6.8%	-4.4%	4.9%	0.8%
COc1ccc(OC)c(N2CC(O)=C(c3nc4ccccc4s3)C2=N)c1	0.4%	25.1µM*	?	?	7.2%	18.0%
CCn1nnc(-c2ccccc2NC(=O)c2cnccn2)n1	nt	11.2µM*	-1.1%	8.4%	-24.6%	-5.0%
NC(=S)N/N=C\c1ccccc1OCc1ccccc1	-5.2%	?	?	-19.5%	-18.2%	-1.6%
CC(=O)Nc1ccc(NC(=O)CSc2nc(N)c(NC(=O)c3ccccc3F)c(=O)[nH]2)cc1	89.1µM*	20.8%	18.4%	27.1%	-8.6%	-20.1%
CCOC(=O)C1CCN(c2nc(C)nc3c2oc2ccccc23)CC1	0.3%	17.9%	6.9%	13.9%	?	0.5%
COc1ccc(Oc2ncc3nc(-c4cn(C)c5ccccc45)c(=O)n(C4CC4)c3n2)cc1	nt	nt	nt	nt	-1.5%	nt
Cc1cc(Br)ccc1NC(=O)CCS(=O)(=O)c1cccc2nsnc12	3.1%	nt	12.2%[46.1 µM]	18.8%[46.1 µM]	0.6%	nt
CCOc1ccc(S(=O)(=O)NCCc2csc(-c3ccc(Cl)cc3)n2)cc1	4.6%	nt	nt	-14.8%[46.1 µM]	-25.1%	nt
CCCCN(C(=O)CCC(=O)O)[C@H]1CC(=O)N(c2ccc(OCCC)cc2)C1=O	nt	nt	3.9%	nt	nt	nt
CCc1ccccc1NC(=O)CNC(=O)c1cc(C2CC2)nc2c1cnn2C(C)C	0.8%	?	nt	nt	-18.3%	20.0%
CC1(C)C(O)C=C[C@@]2(C)C1CC(=O)O[C@@]1(C)C3=CC(=O)OC(c4ccoc4)[C@]3(C)CCC21 (some centres undefined)	nt	nt	nt	nt	-8.3%	nt
Nc1nc(CSc2n[nH]c(-c3ccccc3)n2)nc(Nc2ccccc2)n1	0.0%	3.16µM*	?	?	?	3.1%
CCS(=O)(=O)c1ccc(OC)c(N=Nc2ccc(O)c3ncccc23)c1	-14.8%	?	?	?	?	17.7%
O=S(=O)(c1ccc(SCc2ccc(Br)cc2)nc1)N1CCCCC1	0.6%	17.4%	0.2%	-17.6%	?	-12.1%
Cc1cccc(-n2c(O)c(/C=C3/C(c4ccccc4)=Nc4ccccc43)c(=O)[nH]c2=O)c1	0.0%	?	nt	nt	?	?
O=C1c2cccnc2C(Nc2cccc(F)c2)N1Cc1ccco1 (centres undefined)	35.5µM*	-2.4%	nt	nt	-10.8%	18.2%
CC(=O)Nc1ccc(S(=O)(=O)N(C)CC(=O)OCC(=O)N2CCN(C(=O)c3ccco3)CC2)cc1	50.1µM*	17.6%	6.4%[46.1 µM]	-2.4%	0.2%	-10.3%
CCc1nc(Nc2ccncc2)c2oc3ccccc3c2n1	10.2%	?	?	-13.0%	-21.5%	-2.1%
SMILES	Sm TGR block	HCV inhibitor	MARV entry inh	Lassa entry inh	FMDV inh	RE007 growth inh
COc1ccc2c(c1)c(C(C)=O)c(C)n2CCc1ccccc1	-13.9%	?	nt	nt	14.1µM*	1.6%
O=C(Cc1csc(Nc2nc(=S)[nH]c3ccccc23)n1)NCc1cccc(Cl)c1	-20.1%	?	?	-29.2%	4.9%	-7.7%
Fc1ccccc1-c1csc(=Nc2cccnc2)n1CCCn1ccnc1	-4.5%	22.4µM*	?	-25.2%	?	-3.9%
COC(=O)c1scc(-c2ccc(C)cc2)c1S(=O)(=O)Nc1cc(OC)c(OC)c(OC)c1	1.0%	nt	nt	-28.9%[46.1 µM]	-20.1%	nt
O=c1oc2ccccc2cc1-c1nc(-c2ccccc2)no1	9.1%	5.9%	?	?	-34.0%	-8.2%
CCOC(=O)C1(Cc2ccccc2C(F)(F)F)CCN(Cc2ccc(COC)o2)CC1	-25.8%	8.91µM*	?	?	?	2.8%
CCCCCCCc1cc2ccccc2c2c(C(=O)OC)c(C(=O)OC)c(C(=O)OC)n12	nt	nt	18.3%[14.2 µM]	?	nt	nt
COc1ccc(OC)c(C(c2nnnn2C2CCCC2)N2CCc3ccccc3C2)c1 (centres undefined)	-28.5%	11.2µM*	?	?	-9.3%	1.3%
O=C(c1noc2c1CCCC2)N1CCOc2ccc(CN3CCN(c4ccccn4)CC3)cc2C1	nt	nt	nt	nt	-3.5%	nt
CNC(=O)c1sc(N2N=C3/C(=C\c4ccccc4)CCCC3C2c2ccccc2)nc1C (centres undefined)	nt	?	?	?	31.6µM*	-1.7%
O=C(NCCc1ccc(Cl)cc1)C1CCN(S(=O)(=O)c2ccc(Br)s2)CC1	1.5%	10µM*	-20.8%[46.1 µM]	-15.7%	-16.0%	-11.4%
CN(Cc1ccccc1)C(=O)COC(=O)c1ccccc1NS(=O)(=O)c1cccc(N)c1	-6.9%	-2.2%	-5.6%	-6.8%	12.8%	5.9%
N/C(=N\OC(=O)c1cc(Cl)ccc1Cl)c1cccnc1	1.8%	2.2%	?	?	32.5%	-5.1%
CC(C)c1ccc(NC(=S)NC2CCN(Cc3ccccc3)CC2)cc1	0.1%	?	?	17.8µM*	-7.0%	4.7%
Cc1ccc(NC(=S)NC2CCN(Cc3ccccc3)CC2)cc1	-4.1%	?	-16.4%	3.1%	-24.5%	-12.0%
O=C1NC(c2ccccc2)=C(c2nc3ccccc3s2)C(c2ccccc2)N1 (centres undefined)	?	?	-21.3%	9.2µM*	?	-0.3%
Cc1nc2ncccn2c1-c1csc(Nc2ccc(S(N)(=O)=O)cc2)n1	-39.3%	-16.8%	nt	nt	3.4%	5.1%
Cc1cc(N2CCN(C)CC2)ccc1NC(=O)c1ccc(-c2ccc(Cl)cc2)o1	-35.0%	14.1µM*	?	?	-20.4%	-13.8%
O=C(C1CCC(CNS(=O)(=O)c2ccc(Br)s2)CC1)N1CCN(c2ccccc2)CC1 (centres undefined)	2.5%	nt	2.7%[46.1 µM]	-0.3%[46.1 µM]	?	nt
CCOC(=O)c1cc(S(=O)(=O)Nc2ccc(OC)cc2OC)cn1C	56.2µM*	6.2%	nt	nt	11.5%	10.4%

High-throughput results deposited in PubChem BioAssay by National Center for Advancing Translational Sciences (NCATS).
